The values that follow come from PubChem BioAssay AID651561 (Sanford-Burnham Center for Chemical Genomics, 2012).

The term IC50 denotes the midpoint of a concentration-inhibition curve.

The list shows a part of the results. Active and inactive are the calls of the source. Rule as the data show it: active = IC50 below about 20 µM; inactive = the rest. Some results are limits rather than exact numbers.

This experiment is described as follows: blockers of mitochondrial swelling via MPTP – biochemical, absorbance, uHTS hits, dose response (AID 651561). Conditions: isolated mitochondria swelling.
As for `Clc1ccc(-c2cc(C3CCNCC3)[nH]n2)c(Cl)c1`, the IC50 was 11.7 µM (active).

Consider `Cc1ccc2c(c1)C1CN(C)CCC1N2S(=O)(=O)c1ccc(Oc2ccc([N+](=O)[O-])cc2)cc1` (stereo unspecified), for which the IC50 is 17.5 µM (active). As for `O=C(NC1CCN(Cc2ccccc2)CC1)c1cc(Br)c(Br)[nH]1`, the figure is > 100 µM (inactive); as for `CC1(C)CC(=O)c2sc(N)nc2C1`, > 100 µM (inactive); as for `O=C(Nc1cccc(-c2cccc(Cl)c2)c1)C1CCN(C2CCC2)CC1`, 5.2 µM (active). For `CCCCCCCCCCCCN1C(=O)CSC1c1cccnc1` (stereo unspecified), the IC50 was 9.05 µM (active). The result for `Brc1ccc(CSc2ccc(-c3ccco3)nn2)cc1` reads > 100 µM (inactive); that for `Cc1cc(C)c(NC(=O)C[N+](C)(C)CC(O)COc2cccc3ccccc23)c(C)c1` (stereo unspecified), 3.67 µM (active); that for `Cc1nn(Cc2ccccc2)c2c1C(c1ccccc1)C(C#N)=C(N)O2` (stereo unspecified), 25.9 µM (inactive).

Take `CCNCCC(=O)N1c2ccccc2Sc2ccc(NC(=O)OCC)cc21`: the IC50 is 32.7 µM (inactive). As for `NC(N)=N/N=C/c1ccc(Cl)c([N+](=O)[O-])c1`, the figure is 7.68 µM (active); as for `O=C(c1ccc(Cl)cc1)c1ccc(OCC(O)CN2CCCCC2)cc1` (stereo unspecified), 17.4 µM (active). The result for `CCCC(C(=O)OCCN(CC)CC)(c1ccccc1)c1ccccc1` reads 12.5 µM (active); that for `Fc1ccc(N2N=C(c3cccs3)CC2c2ccco2)c(F)c1` (stereo unspecified), 51.9 µM (inactive); that for `CCCc1[nH]nc2c1C(c1c(C)nn(-c3ccccc3)c1Cl)C(C#N)=C(N)O2` (stereo unspecified), > 100 µM (inactive). Consider `CCCCOc1ccc(CSC(=N)N)cc1[N+](=O)[O-]`, for which the half-maximal inhibitory concentration (IC50) was 6.05 µM (active).
